Compounds with a hit are over-represented: about 2.4% of the library has one in this group of screens.
Pol kappa inh: blocks human DNA polymerase kappa activity. 400,000 tested, 0.53% active. AID 588579. purified Pol kappa, fluorescent DNA synthesis assay, 10 min. Potency, µM (series often up to 107 µM), inactives show at the top dose activity, negative = inhibition, most hits filed as inhibitors; also: % is scaled to controls: 0 for no effect and ±100 for the full control effect
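Fluorescent qHTS in 1536-well format: enzyme (10 nM) and compound sat 15 min at room temperature before 50 nM substrate (final) was added. Signal taken at 0 and 10 min; no-enzyme buffer wells were negative controls.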
Pol eta inh: blocks human DNA polymerase eta activity; Potency, µM (series often up to 114 µM), inactives show at the highest dose activity change, negative = inhibition, actives largely listed as inhibitors; recombinant Pol eta, fluorescent DNA replication assay; Q9Y253; 390,000 tested, 1.2% active; AID 588591; also: % is scaled to controls: 0 for no effect and ±100 for the full control effect
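Fluorescent replication assay: 50 nM final substrate added after a 15 min room-temperature compound preincubation with 10 nM enzyme. Signal taken at 0 min and again at 10 min.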
PGK inhibitor: inhibitors of T. brucei phosphoglycerate kinase; P07378; PGK/GAPDH coupled, Kinase-Glo luminescence, 60 min; 380,000 tested, 0.043% active; Potency, µM (highest dose often 57.5 µM), for the others: at the top dose activity change, negative = inhibition, hits mostly inhibitors; AID 602233; also: % is scaled to controls: 0 for no effect and ±100 for the full control effect; nearly all actives have a fitted effect of over 60% in size
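Luminescent ATP detection (Kinase-Glo Plus) follows a 60-minute room-temperature incubation, with wells lacking PGK as controls. Buffer: 100 mM TEA (pH 7.6), 5 mM MgCl2, 0.01% Tween-20. Coupling enzyme GAPDH (100 nM final) supplies unstable 1,3-BPG in-well.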
Pol iota inh: inhibitors of human DNA polymerase iota | Potency, µM (series often up to 115 µM), for the others: at the top dose activity, negative = inhibition, hits mostly inhibitors | Q9UNA4 | Pol iota fluorescent replication assay, 10 min | 390,000 tested, 1% active
Target sequence (Q9UNA4 whole entry, looked up): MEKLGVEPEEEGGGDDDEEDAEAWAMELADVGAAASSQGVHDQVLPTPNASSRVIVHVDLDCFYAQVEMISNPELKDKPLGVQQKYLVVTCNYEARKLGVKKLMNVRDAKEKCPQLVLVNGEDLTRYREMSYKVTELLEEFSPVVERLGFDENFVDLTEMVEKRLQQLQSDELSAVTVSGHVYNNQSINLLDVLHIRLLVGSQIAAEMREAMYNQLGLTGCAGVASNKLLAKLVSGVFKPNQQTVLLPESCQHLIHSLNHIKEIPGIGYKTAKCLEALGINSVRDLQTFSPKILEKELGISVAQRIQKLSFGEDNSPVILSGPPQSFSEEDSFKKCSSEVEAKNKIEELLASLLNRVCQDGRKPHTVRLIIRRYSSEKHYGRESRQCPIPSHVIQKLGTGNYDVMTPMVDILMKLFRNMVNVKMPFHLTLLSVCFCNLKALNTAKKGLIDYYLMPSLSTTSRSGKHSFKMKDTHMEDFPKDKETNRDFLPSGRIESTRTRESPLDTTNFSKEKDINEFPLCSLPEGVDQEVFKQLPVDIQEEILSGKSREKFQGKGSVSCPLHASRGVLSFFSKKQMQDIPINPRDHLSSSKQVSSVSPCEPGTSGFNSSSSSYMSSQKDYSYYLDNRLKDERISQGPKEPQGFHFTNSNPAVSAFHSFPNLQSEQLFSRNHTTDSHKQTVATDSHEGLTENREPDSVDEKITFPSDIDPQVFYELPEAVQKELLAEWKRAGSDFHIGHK
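Fluorescent replication assay read twice, at 0 min and 10 min after adding 50 nM (final) substrate. Enzyme (10 nM) and compounds were first incubated 15 min at room temperature; enzyme-free buffer wells were negative controls.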
Pol beta inh: blocks human DNA polymerase beta activity; Potency, µM (top dose mostly 114 µM), for the others: top-dose activity change, negative = inhibition, hits mostly inhibitors; Pol beta primer extension/strand displacement, fluorescence kinetic; AID 485314; 340,000 tested, 1.3% active; also: % is scaled to controls: 0 for no effect and ±100 for the full control effect
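10 nM enzyme + cpd, 15 min RT; start with substrate 50 nM final; read 0 min and after 10 min RT. Corrected, normalized data; 4-parameter Hill curve fit.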
FEN1 inh: blocks human flap endonuclease 1; Recombinant FEN1 flap cleavage, fluorescence, 15 min; Potency, µM (top dose mostly 114 µM), for the others: at the highest dose activity change, negative = inhibition, hits mostly inhibitors; 390,000 tested, 0.35% active; AID 588795; also: % is scaled to controls: 0 for no effect and ±100 for the full control effect; nearly all actives have a fitted effect of over 65% in size
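Potency values derive from four-parameter Hill fits of normalized qHTS data. The reaction used 10 nM FEN1 preincubated 15 min at room temperature with compound, then 50 nM DNA substrate, read at 0 and 15 min.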
An asterisk follows results filed as active; [ ] = remark or other dose. Calls follow the shape of the dose curve; as a rule, active = well fitted curve in the direction sought with a large enough effect; inconclusive = small, poorly fitted or top-dose-only effect, or another doubt; inactive = no such curve, though single readings can be large; an effect the other way counts as inactive or inconclusive. Potency is read from the fitted curve at half-maximal effect.

Results for COc1ccc(S(=O)(=O)N2CCN(c3nc(-c4cccs4)nc4ccccc34)CC2)cc1OC ?
Pol kappa inh: -30%; Pol iota inh: inconclusive; FEN1 inh: 14%

What do the screens show for `CC[C@]12c3[nH]c4cc(-c5ccco5)ccc4c3CCN1C(=O)[C@@H](CC(=O)NCc1ccco1)C[C@@H]2C(=O)N1CCN(C(=O)c2ccco2)CC1`?
Pol kappa inh: -12%; Pol eta inh: -9%; PGK inhibitor: 0%; Pol iota inh: 50µM*; FEN1 inh: -13%

How did O=C(O)c1ccc(Nc2c3ccccc3nc3ccccc23)cc1 do in these assays?
Pol kappa inh: -14%; Pol eta inh: -10%; PGK inhibitor: -3%; Pol iota inh: 111%; Pol beta inh: -2%; FEN1 inh: -1%

Results for Cc1ccc2nc(-c3ccc4c(c3)OCCO4)cn2c1 ?
Pol kappa inh: -1%; Pol eta inh: -17%; PGK inhibitor: -20%; Pol iota inh: 29%; Pol beta inh: -11%; FEN1 inh: 5%

Results for Fc1ccc(CSc2nc3ccccc3[nH]2)cc1 ?
Pol kappa inh: -4%; Pol eta inh: -2%; PGK inhibitor: -3%[11.5 µM]; Pol iota inh: 71µM*; Pol beta inh: 77%; FEN1 inh: -5%

What do the screens show for `COC(=O)C1=C(O)/C(=C\c2ccc(CNS(=O)(=O)c3ccccc3)o2)N=C1C`?
Pol kappa inh: 28µM*; Pol eta inh: inconclusive; PGK inhibitor: inactive; Pol iota inh: inconclusive; Pol beta inh: -20%; FEN1 inh: -7%

Results for O=c1ccc2ccc(O)c(O)c2o1 ?
Pol kappa inh: 9.5µM*; Pol eta inh: inconclusive; Pol iota inh: 24µM*; Pol beta inh: 14µM*; FEN1 inh: 7.5µM*

Results for O=C(O)CCCN1C(=O)/C(=C\c2ccccc2OCc2ccccc2)SC1=S ?
Pol kappa inh: -14%; Pol eta inh: 79µM*; PGK inhibitor: -12%; Pol iota inh: inconclusive; Pol beta inh: inconclusive; FEN1 inh: inconclusive

How did Cc1sc2cc3c(c(C(=O)c4ccccc4)[n+]2c1C)-c1cccc2cccc-3c12 do in these assays?
Pol kappa inh: -9%; Pol eta inh: inconclusive; PGK inhibitor: inactive; Pol iota inh: 39%; Pol beta inh: inconclusive; FEN1 inh: 40µM*

How did C=CCn1c(SCC(=O)c2ccc(O)c(O)c2)nnc1-c1cccc(OC)c1 do in these assays?
Pol kappa inh: 32µM*; Pol eta inh: 11µM*; PGK inhibitor: -11%; Pol iota inh: inconclusive; FEN1 inh: -5%

Results for CCCCCCCCCC[n+]1ccc(/C=C/c2ccc(N(C)C)cc2)c2ccccc21 ?
Pol kappa inh: 40µM*; Pol iota inh: 50µM*; FEN1 inh: 79µM*

How did O=C1C(O)=C(O)C(=O)C(O)=C1O do in these assays?
Pol kappa inh: 8.9µM*

How did O=C(N/N=C/c1ccco1)c1cccc(N2CCCC2=O)c1 do in these assays?
Pol kappa inh: -7%; Pol eta inh: inconclusive; PGK inhibitor: -5%; Pol iota inh: inconclusive; Pol beta inh: inconclusive; FEN1 inh: -7%

Results for COc1cccc(OCC(O)CN2CCC(CN3C(=O)c4cccc5cccc(c45)C3=O)CC2)c1 (configuration not stated) ?
Pol kappa inh: -17%; Pol eta inh: -9%; PGK inhibitor: -8%; Pol iota inh: -19%; Pol beta inh: -15%; FEN1 inh: 28µM*

How did O=C1NN(C(=O)Nc2ccc(Br)cc2)C(c2ccccc2)C1c1ccccc1 (configuration not stated) do in these assays?
Pol kappa inh: 7%[60.1 µM]

How did CN(C)c1ccc(CNC(=O)c2ccc3nc(Cc4ccccc4)oc3c2)cc1 do in these assays?
Pol kappa inh: -12%[60.1 µM]; Pol eta inh: -11%; PGK inhibitor: 4%; Pol iota inh: 28µM*; Pol beta inh: 0%; FEN1 inh: 1%

Results for C=C1c2cccc(O)c2C(O)=C2C(=O)[C@@]3(O)C(O)=C(C(N)=O)C(=O)[C@@H](N(C)C)[C@@H]3[C@@H](O)[C@H]12 ?
Pol kappa inh: 1.8µM*

What do the screens show for `O=C(O)c1sc(C(=O)O)c(-c2ccccc2)c1-c1ccccc1`?
Pol eta inh: -8%; PGK inhibitor: inactive

Results for O=Cc1c(-c2ccc(Cl)cc2)oc2ccc(O)cc12 ?
Pol kappa inh: inconclusive; Pol eta inh: 45µM*; PGK inhibitor: -8%; Pol iota inh: inconclusive; FEN1 inh: -18%

What do the screens show for `N=C1S/C(=C\c2ccco2)C(=O)N1c1ccc2c(c1)OCO2`?
Pol kappa inh: inconclusive; Pol eta inh: 35µM*; PGK inhibitor: -28%; Pol iota inh: 325%; Pol beta inh: 20µM*; FEN1 inh: -14%

Results for CCC(=O)N1CCc2cc(Br)cc(S(=O)(=O)N3CCCC(C(=O)Nc4cccc(Cl)c4C)C3)c21 (configuration not stated) ?
Pol kappa inh: 10%; Pol eta inh: -13%; PGK inhibitor: 0%; Pol iota inh: 6%; Pol beta inh: 7%; FEN1 inh: -5%

Results for C#CCn1cc(/C=C2\NC(=O)NC2=O)c2ccccc21 ?
Pol kappa inh: inconclusive; Pol eta inh: inconclusive; PGK inhibitor: -6%; Pol iota inh: inconclusive; Pol beta inh: 35µM*; FEN1 inh: -31%

What do the screens show for `COc1cc(/C=C2\S/C(=N/S(=O)(=O)c3ccccc3)NC2=O)c([N+](=O)[O-])cc1OC`?
Pol kappa inh: -30%; Pol eta inh: 22µM*; PGK inhibitor: -6%; Pol iota inh: inconclusive; Pol beta inh: 21%; FEN1 inh: inconclusive

How did CN1CCc2c(sc(/N=C/c3cc(Cl)ccc3O)c2C#N)C1 do in these assays?
Pol kappa inh: -6%; Pol eta inh: -5%; PGK inhibitor: -9%; Pol iota inh: 48%; Pol beta inh: -14%; FEN1 inh: -5%

Results for Cc1ccc(CNC(=O)COc2ccc(C)nc2[N+](=O)[O-])cc1 ?
Pol kappa inh: -7%; Pol eta inh: -18%; PGK inhibitor: -1%; Pol iota inh: 12%; Pol beta inh: 8%; FEN1 inh: 3%

How did Cc1cc(Br)ccc1NC(=O)COC(=O)c1ccccc1OCC(N)=O do in these assays?
Pol kappa inh: -6%; Pol iota inh: 3%; FEN1 inh: 12%
